{"source": "PubChem BioAssay (NCATS)", "note": "Values without a mark were called inactive. Calls of active or inactive are those of the source. Calls come from the whole dose curve; as a rule, active = well fitted curve in the direction sought with a large enough effect in the signal ratio, with a control signal flat (not every such curve was filed as active); inconclusive = small, poorly fitted or top-dose-only effect, or effect the other way, or a change in a side signal; inactive = no such curve, though single readings can be large or run the other way; the % refers to the signal ratio.", "data": [{"biological_target": "Estrogen receptor (Homo sapiens) (UniProt P03372)", "sequence (P03372 whole entry, looked up)": "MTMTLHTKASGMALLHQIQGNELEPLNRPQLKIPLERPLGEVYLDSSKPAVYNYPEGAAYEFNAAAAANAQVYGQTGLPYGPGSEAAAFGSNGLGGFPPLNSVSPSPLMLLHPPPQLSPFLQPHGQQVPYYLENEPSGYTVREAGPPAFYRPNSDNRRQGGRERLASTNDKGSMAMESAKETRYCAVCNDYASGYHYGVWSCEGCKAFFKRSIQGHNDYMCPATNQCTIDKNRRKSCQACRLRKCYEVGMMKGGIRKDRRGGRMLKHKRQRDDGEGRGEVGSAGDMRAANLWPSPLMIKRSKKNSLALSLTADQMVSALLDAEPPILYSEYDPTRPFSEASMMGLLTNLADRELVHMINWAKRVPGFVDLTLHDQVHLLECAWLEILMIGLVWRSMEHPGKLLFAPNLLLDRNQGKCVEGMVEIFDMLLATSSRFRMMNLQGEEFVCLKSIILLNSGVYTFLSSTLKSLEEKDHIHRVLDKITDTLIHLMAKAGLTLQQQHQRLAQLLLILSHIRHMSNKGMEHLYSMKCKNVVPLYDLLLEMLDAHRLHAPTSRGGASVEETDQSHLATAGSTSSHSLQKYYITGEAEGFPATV", "assay": "qHTS assay for small molecule antagonists of estrogen receptor alpha signaling (AID 588513)", "conditions": "ER-alpha-UAS-bla HEK293, beta-lactamase ratio, antagonist mode; series mostly up to 76.9 µM; activity, negative = inhibition: at the top concentration", "from_the_text": "NIH Chemical Genomics Center [NCGC]\nU.S. Environmental Protection Agency [EPA]\nNational Institutes of Environmental Health Sciences [NIEHS]\nNational Toxicology Program [NTP]\nEstrogen receptor alpha (ER-alpha) is an important member of nuclear hormone receptors. ER-alpha plays important role in breast cancer as well as in other women's health issues. The majority of breast cancers is estrogen receptor (ER) positive and depends on estrogen for growth. There is also growing concern for some of environmental chemicals which may contribute the increasing the incidence of breast cancer. Therefore, it is important to understand the effect of environmental chemicals in ER-alpha signaling pathway.\nNCGC Assay Protocol Summary\nUsing a beta-lactamase reporter-gene under control of the ER response element, a cell-based assay [ER-alpha-UAS-bla GripTiteTM cell-Based Assay from Invitrogen] was used to measure ER-alpha signaling pathway in antagonist mode. ER-alpha-UAS-bla-GripTite HEK 293 cells were used with assay medium containing 2% charcoal/dextran treated FBS, 0.1 mM NEAA and 1 mM sodium pyruvate. Cells were cultured in this assay medium overnight in the flasks before the assay. The assay was performed in clear bottom black Greiner 1536-well plates. 17-beta-estradiol was used as a positive control in the screen. Library compounds were measured for their ability to inhibit the reporter gene activity. Compounds were screened in a titration series in 1536-well format. […] Data was normalized relative to 17-beta-estradiol control (0.5nM, 100%), and DMSO only wells (basal, 0%). Concentration-response titration points for each compound were fitted to the Hill equation yielding concentrations of half-maximal inhibition (IC50) and maximal response (efficacy) values.\nqHTS protocol for ER-alpha beta-lactamase assay in antagonist mode\n[Step] [Parameter] [Value] [Description]\n1. Reagent; 5 uL; 5000 cells/well\n2. Incubation; 37 C for 4 hrs\n- Dose response, Start 38uM, 1:2 dilutions with duplicates\n- Two columns with 38 and 19uM (final) concentration.\n5. Agonist (Stimulator); 1uL; 17-beta-estradiol at 0.5nM (final) concentration\n6. Incubation; 37 C for 18 hrs\n7. Detection reagent; 1 uL of CCF4-dye\n8. Incubation; RT for 2 hrs\n9. Detection; Fluorescence; Envision plate reader or Acumen plate reader", "values": [{"smiles": "CN(C)c1ccc(C2(c3ccc(N(C)C)cc3)OC(=O)c3cc(N(C)C)ccc32)cc1", "activity, negative = inhibition": "25.9%"}, {"smiles": "C=CC(=O)OCCOCCOC(=O)C=C", "Potency": "35.5 µM [inconclusive] (active)"}, {"smiles": "O=C1OC2(c3cc(Br)c(O)c(Br)c3Oc3c2cc(Br)c(O)c3Br)c2c(Cl)c(Cl)c(Cl)c(Cl)c21", "activity, negative = inhibition": "15.5%"}, {"smiles": "CN1[C@H]2CC(OC(=O)[C@H](CO)c3ccccc3)C[C@H]1[C@H]1O[C@H]12", "note": "(stereo not given in full)", "Potency": "inactive"}, {"smiles": "Cc1cccc(O)c1C", "activity, negative = inhibition": "9.26% [at 36 µM]"}, {"smiles": "ClC1=C(Cl)C(Cl)(Cl)C(Cl)=C1Cl", "Potency": "inactive"}, {"smiles": "CCC(C)Nc1ccc(NC(C)CC)cc1", "note": "(stereo not given)", "Potency": "6.31 µM [inconclusive] (active)"}, {"smiles": "Cc1cc(O)c(C(C)(C)C)cc1Sc1cc(C(C)(C)C)c(O)cc1C", "Potency": "12.6 µM [inconclusive] (active)"}, {"smiles": "CO[C@H]1/C=C/O[C@@]2(C)Oc3c(C)c(O)c4c(O)c(c5c(c4c3C2=O)NC2(CCN(CC(C)C)CC2)N=5)=NC(=O)/C(C)=C\\C=C\\[C@H](C)[C@H](O)[C@@H](C)[C@@H](O)[C@@H](C)[C@H](OC(C)=O)[C@@H]1C", "activity, negative = inhibition": "-25.4%"}, {"smiles": "c1ccc2c(c1)ccc1cc3c(ccc4ccccc43)cc12", "activity, negative = inhibition": "26.5%"}]}]}
